Records with an inconclusive call do not appear. A call without a number means that no potency is given here. A number with no mark means an inactive call. Calls of active or inactive are those of the source. Calls come from the whole dose curve; as a rule, active = well fitted curve in the direction sought with a large enough effect in the repeat runs; inconclusive = weak or mixed curves; inactive = no such curve, though single readings can be large; an effect the other way counts as inactive or inconclusive.

One test is described as follows: qHTS RealTime-Glo MT Cell Viability Assay in HepG2 cells - 0 hour (AID 1224889). Note: nearly all actives have a fitted effect of over 50% in size. The note with it: RealTime-Glo luminescence; series mostly up to 76.8 µM. In outline:
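Cell number in HepG2 cultures estimated from NanoLuc luminescence generated by metabolic reduction of a prosubstrate by living cells. The homogeneous, nonlytic format allowed repeated reads at 0, 8, 16, 24, 32 and 40 h of compound exposure.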
Consider `CCc1cc(Cl)c(OC)c(C(=O)NC[C@@H]2CCCN2CC)c1O`, for which the Potency result was “inactive”.
The same measure, in the same setting: to `CC(C)O` belongs “inactive”; to `CC(CNC1CCCCC1)OC(=O)c1ccccc1` (stereo not drawn), “inactive”.
As for `O=S(=O)(O)C(F)(F)F`, the Potency entry was “inactive”.
For the compound `CC(C)NCC(O)COc1ccc(CCOCC2CC2)cc1` (stereo not drawn), the Potency result is “inactive”.
Take `NC1=NCC2c3ccccc3Cc3ccccc3N12` (stereo not drawn): the Potency entry was “inactive”.
For `CC(C)(CO)[C@@H](O)C(=O)NCCC(=O)O`, the Potency entry is “inactive”.
The same measure, in the same setting: to `CCCCNC(=S)NCCCC` belongs “inactive”; to `CC(C)CCCCCCc1ccc(OCCOCCO)cc1`, “inactive”.

The next test in a line: A CellTox Green Cytotoxicity Assay to monitor cytotoxicity in HepG2 cells - 8 hour (AID 1224890). Note: nearly all actives have a fitted effect of over 45% in size. Conditions: CellTox Green fluorescence; series mostly up to 76.8 µM. In outline: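 Nonlytic assay: viable cells exclude the dye, so fluorescence scales with cell death. HepG2 at 600 cells/well, compounds added after 5 h, signal read across 40 h.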
Take `O=c1oc2c(O)c(O)cc3c(=O)oc4c(O)c(O)cc1c4c23`: the cytotoxicity increase is -1.27% [at 15.8 µM].
For the compound `Cc1nnc(SCC2=C(C(=O)O)N3C(=O)[C@@H](NC(=O)Cn4cnnn4)[C@H]3SC2)s1`, the Potency result is “inactive”.
For the compound `Cc1cc(S(=O)(=O)O)c(N)cc1Cl`, the Potency result is “inactive”.
As for `COc1cc(C)ccc1C(C)C`, the Potency entry was “inactive”.
Same read-out and setting: to `Cc1ccsc1C(=CCCN1CCC[C@@H](C(=O)O)C1)c1sccc1C` belongs “inactive”.
`C=CC1CO1` (stereo not drawn): the Potency entry was “inactive”.
On to `CNCCC(Oc1ccccc1OC)c1ccccc1` (stereo not drawn), for which the Potency result was “inactive”.
Regarding `FC(F)(F)C(F)(F)C(F)(F)C(F)(F)C(F)(F)C(F)(F)C(F)(F)C(F)(F)Br`, the Potency result was “inactive”.
Consider `CCN(CC)C(=O)N(CC)CC`, for which the Potency entry is “inactive”.
Consider `CN(CC1(C)CCCO1)S(=O)(=O)c1ccc(Cl)c(S(N)(=O)=O)c1` (stereo not drawn), for which the Potency entry was “inactive”.
The same measure, in the same setting: to `O=CCCc1ccccc1` belongs “inactive”; to `CN1C(=O)CC(c2ccccc2)C1=O` (stereo not drawn), “inactive”.
Turning to `CCCN(CCC)C(=O)C(CCC(=O)O)NC(=O)c1ccccc1` (stereo not drawn), the Potency entry was “inactive”.
Take `CC(=O)Nc1ccc(C)c(Cl)c1`: the Potency entry is “inactive”.
In the case of `CCCCN1C[C@H](O)[C@@H](O)[C@H](O)[C@H]1CO`, the Potency result was “inactive”.
For the compound `Cc1cccc(C)c1NC(=O)CN1CCCCCC1`, the Potency result was “inactive”.
Turning to `CO[C@@]1(NC(=O)CSCC#N)C(=O)N2C(C(=O)O)=C(CSc3nnnn3C)CS[C@@H]21`, the Potency result is “inactive”.
On to `FC(F)(F)C(Cl)(Cl)Cl`, for which the Potency entry was “inactive”.
The same measure, in the same setting: to `CCC(=O)Nc1ccc(O)cc1` belongs “inactive”.
As to `N#Cc1ccc(C(c2ccc(C#N)cc2)n2cncn2)cc1`, the Potency result is “inactive”.
On the same count and under the same terms, next, `CCOc1ccc2nc(N)sc2c1`: “inactive”.
Still for that read-out and setting: next, `Cc1ccc([N+](=O)[O-])cc1Cl`: “inactive”; `CCCCCCC`: “inactive”.
Consider `CCc1cc(Cl)c(OC)c(C(=O)NC[C@@H]2CCCN2CC)c1O`, for which the Potency entry is “inactive”.
The same measure, in the same setting: to `CC(C)O` belongs “inactive”; to `CC(CNC1CCCCC1)OC(=O)c1ccccc1` (stereo not drawn), “inactive”.
Same read-out and setting: to `CC(=O)OC1C2(C)CCC(C2)C1(C)C` (stereo not drawn) belongs “inactive”.
For the compound `COc1ccc(S(=O)(=O)Nc2nnc(CC(C)C)s2)cc1`, the Potency result was “inactive”.
With `NC/C=C/C(=O)O`, the Potency result is “inactive”.
Consider `C1CSCCS1`, for which the Potency result was “inactive”.
For the compound `C[C@]12C(=O)OC(=O)[C@H]1[C@H]1C=C[C@@H]2C1`, the Potency result is “inactive”.
Same read-out and setting: next, `OCCN(CCO)CCN(CCO)CCO`: “inactive”.
With `O=S(=O)(O)C(F)(F)F`, the Potency entry was “inactive”.
Turning to `CC(C)NCC(O)COc1ccc(CCOCC2CC2)cc1` (stereo not drawn), the Potency result was “inactive”.
Still for that read-out and setting: to `NC1=NCC2c3ccccc3Cc3ccccc3N12` (stereo not drawn) belongs “inactive”.
Turning to `CC(C)(CO)[C@@H](O)C(=O)NCCC(=O)O`, the Potency result is “inactive”.
On to `CCCCNC(=S)NCCCC`, for which the Potency result is “inactive”.
With `CC(C)CCCCCCc1ccc(OCCOCCO)cc1`, the Potency result was “inactive”.
On the same count and under the same terms, to `CC(=O)O[C@H]1CC[C@@]2(C)C(=CC[C@@H]3[C@@H]2CC[C@]2(C)C(C(C)=O)=CC[C@@H]32)C1` belongs “inactive”.

Source of the values: PubChem BioAssay (Tox21).
